Results filed as inconclusive are left out. Calls of active or inactive are those of the source. Unless noted, calls come from the whole dose curve; as a rule, active = well fitted curve in the direction sought with a large enough effect; inconclusive = small, poorly fitted or top-dose-only effect, or another doubt; inactive = no such curve, though single readings can be large; an effect the other way counts as inactive or inconclusive.
What was measured:
[1] = qHTS assay for measurement of the activity of small molecule inhibitors on Zika virus induced Caspase-3 activity in human iPSC derived neural progenitor cells (hNPCs) (AID 1224857); note: nearly all actives have a fitted effect of over 65% in size
Procedure, shortened: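 After overnight (16–20 h) culture at 350 cells/well, hNPCs get compound, then ZIKV 2 FFU/cell one hour later. Six hours on, Caspase-Glo 3/7 is added and luminescence measured.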

[2] = qHTS assay for measurement of the activity of small molecule inhibitors on Zika virus induced Caspase-3 activity in human astrocytoma cells (AID 1224859)
Procedure, shortened: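 Inhibition of Zika-induced caspase-3/7 activity: SNB-19 cells, 1 h compound pretreatment, ZIKV 2 FFU/cell for 6 h at 37 C, Caspase-Glo luminescence read-out.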

[3] = qHTS of pediatric cancer cell lines to identify multiple opportunities for drug repurposing: Primary screen for TC32 cells (AID 1347089); note: nearly all actives have a fitted effect of over 60% in size; note: potency is the fitted concentration of half-maximal effect
Procedure, shortened: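 Measured quantity: luminescence from CellTiter-Glo, reflecting metabolically active TC32 cells following 48 h of compound. Curves came straight from multi-point titrations, with 8 or 11 points in primary and 11 in confirmatory screening.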

[4] = qHTS of pediatric cancer cell lines to identify multiple opportunities for drug repurposing: Primary screen for DAOY cells (AID 1347090); note: nearly all actives have a fitted effect of over 55% in size; note: potency is the fitted concentration of half-maximal effect
Procedure, shortened: (§1)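 Cell viability, CellTiter-Glo luminescence; 500-1,000 cells/well, 8- or 11-point titration, 48 h compound exposure at 37 degrees C, 5% CO2. Controls: DMSO neutral, bortezomib 2.3 µM final as positive.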

[5] = qHTS of pediatric cancer cell lines to identify multiple opportunities for drug repurposing: Primary screen for SJ-GBM2 cells (AID 1347091); note: potency is the fitted concentration of half-maximal effect
Procedure, shortened: as §1

[6] = qHTS of pediatric cancer cell lines to identify multiple opportunities for drug repurposing: Primary screen for A673 cells (AID 1347092); note: nearly all actives have a fitted effect of over 45% in size; note: potency is the fitted concentration of half-maximal effect
Procedure, shortened: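 Cells are plated, rested 5 h, dosed by pintool, incubated 48 h, then lysed with CellTiter-Glo and read by luminescence. DMSO is the neutral control; bortezomib at 2.3 uM final is the positive control.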

[7] = qHTS of pediatric cancer cell lines to identify multiple opportunities for drug repurposing: Primary screen for SK-N-MC cells (AID 1347093); note: potency is the fitted concentration of half-maximal effect
Procedure, shortened: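 Metabolically active cells were quantified by ATP-dependent luminescence (CellTiter-Glo, 15 min at room temperature) following 48 h treatment. Cells had been plated at 500-1,000 per well and settled for 5 h beforehand.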

[8] = qHTS of pediatric cancer cell lines to identify multiple opportunities for drug repurposing: Primary screen for BT-37 cells (AID 1347094); note: potency is the fitted concentration of half-maximal effect
Procedure, shortened: (§2)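 CRCs from 8- or 11-point titrations (lowest final 0.59 nM NPC, 0.78 nM MIPE). Cell viability: CellTiter-Glo after 48 h incubation, 15 min room-temperature development, luminescence imaging.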

[9] = qHTS of pediatric cancer cell lines to identify multiple opportunities for drug repurposing: Primary screen for NB-EBc1 cells (AID 1347095); note: potency is the fitted concentration of half-maximal effect
Procedure, shortened: as §2

[10] = qHTS of pediatric cancer cell lines to identify multiple opportunities for drug repurposing: Primary screen for U-2 OS cells (AID 1347096); note: nearly all actives have a fitted effect of over 50% in size
Procedure, shortened: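 Cells (500-1,000/well) rested 5 h, then received compounds for 48 h; metabolically active cells were measured by CellTiter-Glo luminescence. Final concentrations spanned up to 46 µM (MIPE, 11-point) or 0.59 nM-46 µM (NPC, 8-point) in primary screens, 11-point in follow-ups.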

[11] = P-glycoprotein substrates identified in KB-3-1 adenocarcinoma cell line, qHTS therapeutic library screen (AID 1346986); note: nearly all actives have a fitted effect of over 60% in size
Procedure, shortened: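 Dose-response cytotoxicity, KB-3-1 vs P-gp-high KB-8-5-11, no colchicine in assay medium. Read: CellTiter-Glo at 72 h.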

[12] = P-glycoprotein substrates identified in KB-8-5-11 adenocarcinoma cell line, qHTS therapeutic library screen (AID 1346987); note: series mostly up to about 44 µM; nearly all actives have a fitted effect of over 65% in size
Procedure, shortened: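 Human cervical adenocarcinoma KB-8-5-11 cells, selected in colchicine to over-express P-gp and assayed without it, were exposed for 72 h to titrated compounds. An ATP-based luminescent viability signal gave AC50.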

[13] = NS1 protein of Zika virus - qHTS assay to identify small molecule inhibitors in human HEK 293 cells (AID 1347053); note: series mostly up to about 46 µM; nearly all actives have a fitted effect of over 55% in size
Procedure, shortened: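 Compound-treated (1 h pre-infection) HEK 293 cells infected with ZIKV MR766, MOI = 0.5; after 24 h at 37 C, NS1 read by TR-FRET; data normalized to uninfected and infected controls.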

[14] = Natriuretic polypeptide receptor (hNpr1) antagonism - Pilot counterscreen GloSensor control cell line (AID 1347045; calls by dose curve; note: series mostly up to about 38 µM)
Procedure, shortened: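 The SNP-driven cGMP luminescence signal (50 uM, 20 min, room temperature) was measured in GloSensor HEK293 control cells. Compounds were tested as a LOPAC titration series and preincubated for 30-50 min.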

[15] = molecular target: Atrial natriuretic peptide receptor 1 (Homo sapiens) (UniProt P16066); assay: Natriuretic polypeptide receptor (hNpr1) antagonism - Pilot screen (AID 1347049; calls by dose curve;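 note: HEK293 cells with hNpr1 and GloSensor cGMP luciferase stimulated by 0.1 nM hNppA; agonist-evoked cGMP luminescence read 20 min after hNppA addition; series mostly up to about 58 µM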)
Procedure, shortened: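 Receptor antagonism read as cGMP-dependent luminescence in hNpr1/pGS-40F HEK293 cells: pre-read after 30 min compound exposure, post-read 20 min after hNppA agonist at 0.1 nM final, all at room temperature, protected from light; A-71915 titration as control.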

[16] = molecular target: Atrial natriuretic peptide receptor 2 (Homo sapiens) (UniProt P20594); assay: Natriuretic polypeptide receptor (hNpr2) antagonism - Pilot subtype selectivity assay (AID 1347050; calls by dose curve)
Procedure, shortened: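 Antagonist mode: compounds (LOPAC1280, seven 1:5 dilutions) added 30 min before 1 nM hNppC stimulation of hNpr2-HEK293 cGMP-sensor cells; luminescence read before and 20 min after agonist at ambient temperature.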

[17] = molecular target: T1, Tyrosine-protein phosphatase non-receptor type substrate 1 (Homo sapiens) + Leukocyte surface antigen CD47 (Homo sapiens) (UniProt P78324+Q08722); assay: CD47-SIRPalpha protein protein interaction - LANCE assay qHTS validation (AID 1347057; active = well fitted curve in the direction sought with a large enough effect in the signal ratio, with a control signal flat, not every such curve was filed as active; the % refers to the signal ratio; note: series mostly up to about 38 µM)
Procedure, shortened: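 Inhibition of soluble CD47/SIRPalpha ectodomain association by titrated compounds, measured as 665/615 nm time-resolved FRET ratio after sequential 30 min room-temperature incubations.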

[18] = molecular target: T1, Tyrosine-protein phosphatase non-receptor type substrate 1 (Homo sapiens) + Leukocyte surface antigen CD47 (Homo sapiens); assay: CD47-SIRPalpha protein protein interaction - HTRF assay qHTS validation (AID 1347058; active = well fitted curve in the direction sought with a large enough effect in the signal ratio, not every such curve was filed as active; the % refers to the signal ratio; note: series mostly up to about 38 µM)
Procedure, shortened: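 Soluble extracellular domains (6His-CD47, Avi-tag-biotinylated SIRPalpha) in PBS pH 7.4 with 0.05% IGEPAL CA-630. Compounds were preincubated 30 min at RT with CD47 and anti-His-Eu, then SIRPalpha and SAV-XL665 were added. TR-FRET 665/615 ratio.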

[19] = molecular target: T1, Tyrosine-protein phosphatase non-receptor type substrate 1 (Homo sapiens) + Leukocyte surface antigen CD47 (Homo sapiens); assay: CD47-SIRPalpha protein protein interaction - Alpha assay qHTS validation (AID 1347059);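 note: bead proximity luminescence from CD47 binding SIRPalpha after compound preincubation with SIRPalpha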
Procedure, shortened: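 AlphaScreen signal between CD47-His (12.5 nM) and biotin-SIRPalpha (25 nM) soluble extracellular domains, bead-captured via Ni-NTA and streptavidin. Compounds, in 7-point titrations, met SIRPalpha 30 min before CD47; PBS pH 7.4 with 0.05% IGEPAL.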

[20] = molecular target: Parathyroid hormone/parathyroid hormone-related peptide receptor (Homo sapiens) (UniProt Q03431); assay: qHTS for PTHR1 Agonists: Optimization Screen against the NCGC LOPAC library (AID 1347079);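 note: GloSensor cAMP luminescence in HEK-293 GP2 cells expressing human PTHR1 with IBMX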
Procedure, shortened: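 Signal increase flags agonism. GP2 cells, derived from HEK-293, express human PTHR1 and a GloSensor cAMP construct.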

Measured: Potency

T1 sequence (P78324 whole entry, looked up, the tested form may be a part): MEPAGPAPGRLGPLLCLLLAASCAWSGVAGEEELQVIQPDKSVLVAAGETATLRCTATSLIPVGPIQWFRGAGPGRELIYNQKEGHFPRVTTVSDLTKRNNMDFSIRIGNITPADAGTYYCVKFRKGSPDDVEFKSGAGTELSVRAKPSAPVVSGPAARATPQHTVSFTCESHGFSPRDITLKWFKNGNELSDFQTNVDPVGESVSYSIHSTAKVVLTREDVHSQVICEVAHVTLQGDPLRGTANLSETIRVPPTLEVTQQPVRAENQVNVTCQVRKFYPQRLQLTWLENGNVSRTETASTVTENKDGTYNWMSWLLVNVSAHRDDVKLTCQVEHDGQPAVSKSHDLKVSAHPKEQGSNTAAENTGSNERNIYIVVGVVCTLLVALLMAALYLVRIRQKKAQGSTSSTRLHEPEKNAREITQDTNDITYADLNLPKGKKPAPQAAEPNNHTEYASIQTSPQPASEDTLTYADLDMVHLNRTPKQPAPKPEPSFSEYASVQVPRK
T1 sequence (Q08722 whole entry, looked up, the tested form may be a part): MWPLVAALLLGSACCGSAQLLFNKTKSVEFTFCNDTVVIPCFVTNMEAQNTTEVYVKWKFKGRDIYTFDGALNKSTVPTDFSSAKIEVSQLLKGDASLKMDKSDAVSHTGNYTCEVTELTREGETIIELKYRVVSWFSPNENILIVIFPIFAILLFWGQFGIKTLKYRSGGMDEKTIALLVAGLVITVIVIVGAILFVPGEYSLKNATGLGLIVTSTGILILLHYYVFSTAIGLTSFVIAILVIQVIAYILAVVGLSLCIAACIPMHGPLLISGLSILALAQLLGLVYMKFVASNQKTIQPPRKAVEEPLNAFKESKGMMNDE
Chain of Parathyroid hormone/parathyroid hormone-related peptide receptor (Homo sapiens) (Q03431 whole entry, looked up): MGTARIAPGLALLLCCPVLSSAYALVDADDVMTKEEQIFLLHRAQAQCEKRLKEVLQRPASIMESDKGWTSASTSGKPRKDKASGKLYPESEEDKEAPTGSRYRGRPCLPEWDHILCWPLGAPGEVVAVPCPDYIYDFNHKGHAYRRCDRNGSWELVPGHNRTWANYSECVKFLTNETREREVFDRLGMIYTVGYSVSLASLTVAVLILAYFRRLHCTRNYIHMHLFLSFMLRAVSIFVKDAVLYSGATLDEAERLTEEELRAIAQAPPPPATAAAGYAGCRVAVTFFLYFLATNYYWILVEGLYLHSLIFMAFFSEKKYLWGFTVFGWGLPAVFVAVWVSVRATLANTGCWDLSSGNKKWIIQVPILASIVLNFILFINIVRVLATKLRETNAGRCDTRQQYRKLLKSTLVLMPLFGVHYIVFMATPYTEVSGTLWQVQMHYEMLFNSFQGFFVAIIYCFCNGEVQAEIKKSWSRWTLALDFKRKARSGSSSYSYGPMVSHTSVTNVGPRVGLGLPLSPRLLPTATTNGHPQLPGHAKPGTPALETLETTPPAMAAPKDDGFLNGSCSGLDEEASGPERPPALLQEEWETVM
Chain of Atrial natriuretic peptide receptor 2 (Homo sapiens) (P20594 whole entry, looked up): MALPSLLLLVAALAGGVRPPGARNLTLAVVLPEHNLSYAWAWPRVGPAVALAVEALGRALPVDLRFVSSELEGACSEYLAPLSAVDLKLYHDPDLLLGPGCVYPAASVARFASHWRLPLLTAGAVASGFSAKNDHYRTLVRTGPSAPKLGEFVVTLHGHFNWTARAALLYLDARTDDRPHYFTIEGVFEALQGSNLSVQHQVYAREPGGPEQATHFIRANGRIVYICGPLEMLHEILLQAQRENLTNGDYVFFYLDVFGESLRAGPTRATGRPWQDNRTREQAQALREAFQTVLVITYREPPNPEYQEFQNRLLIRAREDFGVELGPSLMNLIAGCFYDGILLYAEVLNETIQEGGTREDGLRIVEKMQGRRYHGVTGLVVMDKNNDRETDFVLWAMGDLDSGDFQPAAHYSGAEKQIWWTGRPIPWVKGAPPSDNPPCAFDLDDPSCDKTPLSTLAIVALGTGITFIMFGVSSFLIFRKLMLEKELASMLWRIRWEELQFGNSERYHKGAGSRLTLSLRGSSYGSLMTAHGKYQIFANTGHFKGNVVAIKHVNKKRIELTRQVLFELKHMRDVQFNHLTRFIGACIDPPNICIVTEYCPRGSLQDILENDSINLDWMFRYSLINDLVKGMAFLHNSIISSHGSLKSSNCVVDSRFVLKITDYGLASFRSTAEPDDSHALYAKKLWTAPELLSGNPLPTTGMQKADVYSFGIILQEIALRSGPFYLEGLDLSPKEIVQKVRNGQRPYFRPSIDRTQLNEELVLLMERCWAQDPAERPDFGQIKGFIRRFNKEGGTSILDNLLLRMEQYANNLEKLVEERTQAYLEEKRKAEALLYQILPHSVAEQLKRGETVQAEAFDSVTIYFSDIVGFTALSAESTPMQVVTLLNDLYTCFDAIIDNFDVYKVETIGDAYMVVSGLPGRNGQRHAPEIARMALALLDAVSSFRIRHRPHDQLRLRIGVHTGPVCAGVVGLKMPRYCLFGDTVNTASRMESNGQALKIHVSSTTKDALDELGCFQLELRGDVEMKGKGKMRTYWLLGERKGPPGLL
Chain of Atrial natriuretic peptide receptor 1 (Homo sapiens) (P16066 whole entry, looked up): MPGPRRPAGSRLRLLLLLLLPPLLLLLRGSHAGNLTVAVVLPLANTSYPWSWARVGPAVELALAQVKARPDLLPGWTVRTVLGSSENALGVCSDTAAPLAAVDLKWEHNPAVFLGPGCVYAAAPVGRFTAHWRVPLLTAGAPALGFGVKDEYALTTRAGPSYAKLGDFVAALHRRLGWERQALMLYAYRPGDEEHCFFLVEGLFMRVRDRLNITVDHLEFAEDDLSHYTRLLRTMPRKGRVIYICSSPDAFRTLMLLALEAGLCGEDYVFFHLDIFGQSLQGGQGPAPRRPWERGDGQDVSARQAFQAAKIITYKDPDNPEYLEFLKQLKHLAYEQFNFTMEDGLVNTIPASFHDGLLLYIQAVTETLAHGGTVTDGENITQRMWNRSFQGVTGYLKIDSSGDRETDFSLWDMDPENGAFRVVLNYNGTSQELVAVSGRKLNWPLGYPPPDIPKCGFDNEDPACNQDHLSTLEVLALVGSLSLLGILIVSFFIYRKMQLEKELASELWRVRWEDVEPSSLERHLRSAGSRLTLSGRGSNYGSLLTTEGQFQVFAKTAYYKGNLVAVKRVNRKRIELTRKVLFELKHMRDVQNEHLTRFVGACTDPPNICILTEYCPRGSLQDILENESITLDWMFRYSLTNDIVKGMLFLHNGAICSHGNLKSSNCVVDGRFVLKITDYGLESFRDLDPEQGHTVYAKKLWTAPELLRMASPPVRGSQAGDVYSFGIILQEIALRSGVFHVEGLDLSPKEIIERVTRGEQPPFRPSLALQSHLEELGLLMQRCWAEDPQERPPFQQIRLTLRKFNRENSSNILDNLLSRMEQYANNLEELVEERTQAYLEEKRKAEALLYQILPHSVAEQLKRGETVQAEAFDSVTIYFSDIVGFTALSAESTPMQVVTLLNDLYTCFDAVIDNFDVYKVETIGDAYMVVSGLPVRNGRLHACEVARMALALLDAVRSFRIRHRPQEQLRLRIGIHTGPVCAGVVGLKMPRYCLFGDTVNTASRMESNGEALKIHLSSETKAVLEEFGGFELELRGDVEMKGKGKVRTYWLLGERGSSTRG

CC(=O)c1cc2ccccc2s1
inactive: [1] | [2] | [3] | [4] | [5] | [6] | [7] | [8] | [9] | [10]

COc1ccc2nc(SCc3ncc(C)c(OC)c3C)[nH]c2c1
inactive: [1] | [2] | [3] | [4] | [5] | [6] | [7] | [8] | [9] | [10]

C/C(=C1\CCOC(=O)S1)N(C=O)Cc1cnc(C)nc1N
inactive: [1] | [2] | [3] | [4] | [5] | [7] | [8] | [9] | [10]

CO/N=C(/C(=O)N[C@@H]1C(=O)N2C(C(=O)[O-])=C(C[n+]3ccn4ncccc43)CS[C@H]12)c1nsc(N)n1
inactive: [1] | [2] | [3] | [4] | [5] | [7] | [8] | [9] | [10]

N=C(N)c1ccc(OCCCOc2ccc(C(=N)N)cc2)cc1
inactive: [1] | [2] | [3] | [4] | [5] | [6] | [7] | [8] | [9]

O=C(C1CCCCC1)N1CC(=O)N2CCCc3ccccc3C2C1 (configuration not stated)
inactive: [1] | [2] | [3] | [6] | [7] | [10]

Cc1ccc2c(Cl)cc(Cl)c(O)c2n1
inactive: [1] | [2] | [4] | [5] | [6] | [7] | [8] | [9] | [10]

CO/N=C(/C(=O)N[C@@H]1C(=O)N2C(C(=O)O)=C(Cn3nnc(C)n3)CS[C@H]12)c1csc(N)n1
inactive: [1] | [11] | [12] | [13] | [3] | [4] | [5] | [7] | [8] | [9] | [10]

CC[C@@H]([C@H](C)O)n1ncn(-c2ccc(N3CCN(c4ccc(OC[C@@H]5CO[C@@](Cn6cncn6)(c6ccc(F)cc6F)C5)cc4)CC3)cc2)c1=O
inactive: [1] | [2] | [3]
active: [5] 18800 nM | [7] 11900 nM | [9] 21100 nM

COC(=O)c1ccc(NC(C)=O)cc1OC
inactive: [1] | [2] | [3] | [5] | [6] | [7] | [8] | [9] | [10]

CCN(CC)CCOc1ccc(/C(=C(\Cl)c2ccccc2)c2ccccc2)cc1
inactive: [1] | [2]
active: [5] 18800 nM | [6] 21100 nM

CCCC(=O)O[C@]1(C(=O)CCl)[C@@H](C)C[C@H]2[C@@H]3CCC4=CC(=O)C=C[C@]4(C)[C@@]3(F)C(=O)C[C@@]21C
inactive: [1] | [2] | [3] | [10]

Nc1c(I)cc(I)c(C(=O)N(CCC(=O)O)c2ccccc2)c1I
inactive: [1] | [2] | [4] | [5] | [6] | [7] | [8] | [9] | [10]

C[N+](C)(C)CCO
inactive: [1] | [12] | [14] | [15] | [16] | [17] | [18] | [19] | [20]

Nc1ccc(C(=O)N2CC3CC(CN(Cc4ccccc4)C3)C2)cc1
inactive: [1] | [2] | [3] | [4] | [5] | [6] | [7] | [8] | [10]

NC(=O)COCCN1CCN(C(c2ccccc2)c2ccc(Cl)cc2)CC1 (configuration not stated)
inactive: [1] | [2] | [3] | [4] | [5] | [6] | [7] | [8] | [9] | [10]

NC(=O)NS(=O)(=O)c1ccc(Cl)cc1
inactive: [1] | [2] | [3] | [4] | [5] | [6] | [7] | [8] | [10]

O=C(O)C(=O)Nc1cccc(-c2nn[nH]n2)c1
inactive: [1] | [2] | [3] | [4] | [6] | [7] | [8] | [9] | [10]

CCC1=C[C@@H]2CN(C1)Cc1c([nH]c3ccccc13)[C@@](C(=O)OC)(c1cc3c(cc1OC)N(C)[C@H]1[C@@](O)(C(=O)OC)[C@H](OC(C)=O)[C@]4(CC)C=CCN5CC[C@]31[C@@H]54)C2
active: [3] 26.4 nM | [4] 53.1 nM | [6] 10.6 nM | [7] 16.8 nM | [8] 27.6 nM | [9] 33.5 nM
inactive: [1] | [2]

COc1cc(S(N)(=O)=O)cc(C(=O)O)c1OC
inactive: [1] | [2] | [3] | [4] | [5] | [7] | [9] | [10]

Cc1coc2ccccc2c1=O
inactive: [1] | [2] | [3] | [4] | [5] | [6] | [7] | [8] | [9] | [10]

Source: PubChem BioAssay (NCATS)
